The full data set covers some 21,000 targets. This sample favours those with the largest changes.
Compound: Cc1cc(ccc1-c1ccccc1)C(=O)N1CCCN(CC1)C(=O)CCl [compound 10]
Assay: probe-labelled cysteine peptide fold change vs DMSO (competition) (log2 fold change); higher = less target engagement (more negative = stronger competition)
Details: THP-1, incubation time: 4 h
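Note: competitive profiling in live THP-1 cells: cysteine peptides tagged with an iodoacetamide desthiobiotin (IA-DTB) probe, intensity after compound treatment relative to DMSO-treated cells.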

Chain of UniProt Q9Y490 (Q9Y490 whole entry, looked up): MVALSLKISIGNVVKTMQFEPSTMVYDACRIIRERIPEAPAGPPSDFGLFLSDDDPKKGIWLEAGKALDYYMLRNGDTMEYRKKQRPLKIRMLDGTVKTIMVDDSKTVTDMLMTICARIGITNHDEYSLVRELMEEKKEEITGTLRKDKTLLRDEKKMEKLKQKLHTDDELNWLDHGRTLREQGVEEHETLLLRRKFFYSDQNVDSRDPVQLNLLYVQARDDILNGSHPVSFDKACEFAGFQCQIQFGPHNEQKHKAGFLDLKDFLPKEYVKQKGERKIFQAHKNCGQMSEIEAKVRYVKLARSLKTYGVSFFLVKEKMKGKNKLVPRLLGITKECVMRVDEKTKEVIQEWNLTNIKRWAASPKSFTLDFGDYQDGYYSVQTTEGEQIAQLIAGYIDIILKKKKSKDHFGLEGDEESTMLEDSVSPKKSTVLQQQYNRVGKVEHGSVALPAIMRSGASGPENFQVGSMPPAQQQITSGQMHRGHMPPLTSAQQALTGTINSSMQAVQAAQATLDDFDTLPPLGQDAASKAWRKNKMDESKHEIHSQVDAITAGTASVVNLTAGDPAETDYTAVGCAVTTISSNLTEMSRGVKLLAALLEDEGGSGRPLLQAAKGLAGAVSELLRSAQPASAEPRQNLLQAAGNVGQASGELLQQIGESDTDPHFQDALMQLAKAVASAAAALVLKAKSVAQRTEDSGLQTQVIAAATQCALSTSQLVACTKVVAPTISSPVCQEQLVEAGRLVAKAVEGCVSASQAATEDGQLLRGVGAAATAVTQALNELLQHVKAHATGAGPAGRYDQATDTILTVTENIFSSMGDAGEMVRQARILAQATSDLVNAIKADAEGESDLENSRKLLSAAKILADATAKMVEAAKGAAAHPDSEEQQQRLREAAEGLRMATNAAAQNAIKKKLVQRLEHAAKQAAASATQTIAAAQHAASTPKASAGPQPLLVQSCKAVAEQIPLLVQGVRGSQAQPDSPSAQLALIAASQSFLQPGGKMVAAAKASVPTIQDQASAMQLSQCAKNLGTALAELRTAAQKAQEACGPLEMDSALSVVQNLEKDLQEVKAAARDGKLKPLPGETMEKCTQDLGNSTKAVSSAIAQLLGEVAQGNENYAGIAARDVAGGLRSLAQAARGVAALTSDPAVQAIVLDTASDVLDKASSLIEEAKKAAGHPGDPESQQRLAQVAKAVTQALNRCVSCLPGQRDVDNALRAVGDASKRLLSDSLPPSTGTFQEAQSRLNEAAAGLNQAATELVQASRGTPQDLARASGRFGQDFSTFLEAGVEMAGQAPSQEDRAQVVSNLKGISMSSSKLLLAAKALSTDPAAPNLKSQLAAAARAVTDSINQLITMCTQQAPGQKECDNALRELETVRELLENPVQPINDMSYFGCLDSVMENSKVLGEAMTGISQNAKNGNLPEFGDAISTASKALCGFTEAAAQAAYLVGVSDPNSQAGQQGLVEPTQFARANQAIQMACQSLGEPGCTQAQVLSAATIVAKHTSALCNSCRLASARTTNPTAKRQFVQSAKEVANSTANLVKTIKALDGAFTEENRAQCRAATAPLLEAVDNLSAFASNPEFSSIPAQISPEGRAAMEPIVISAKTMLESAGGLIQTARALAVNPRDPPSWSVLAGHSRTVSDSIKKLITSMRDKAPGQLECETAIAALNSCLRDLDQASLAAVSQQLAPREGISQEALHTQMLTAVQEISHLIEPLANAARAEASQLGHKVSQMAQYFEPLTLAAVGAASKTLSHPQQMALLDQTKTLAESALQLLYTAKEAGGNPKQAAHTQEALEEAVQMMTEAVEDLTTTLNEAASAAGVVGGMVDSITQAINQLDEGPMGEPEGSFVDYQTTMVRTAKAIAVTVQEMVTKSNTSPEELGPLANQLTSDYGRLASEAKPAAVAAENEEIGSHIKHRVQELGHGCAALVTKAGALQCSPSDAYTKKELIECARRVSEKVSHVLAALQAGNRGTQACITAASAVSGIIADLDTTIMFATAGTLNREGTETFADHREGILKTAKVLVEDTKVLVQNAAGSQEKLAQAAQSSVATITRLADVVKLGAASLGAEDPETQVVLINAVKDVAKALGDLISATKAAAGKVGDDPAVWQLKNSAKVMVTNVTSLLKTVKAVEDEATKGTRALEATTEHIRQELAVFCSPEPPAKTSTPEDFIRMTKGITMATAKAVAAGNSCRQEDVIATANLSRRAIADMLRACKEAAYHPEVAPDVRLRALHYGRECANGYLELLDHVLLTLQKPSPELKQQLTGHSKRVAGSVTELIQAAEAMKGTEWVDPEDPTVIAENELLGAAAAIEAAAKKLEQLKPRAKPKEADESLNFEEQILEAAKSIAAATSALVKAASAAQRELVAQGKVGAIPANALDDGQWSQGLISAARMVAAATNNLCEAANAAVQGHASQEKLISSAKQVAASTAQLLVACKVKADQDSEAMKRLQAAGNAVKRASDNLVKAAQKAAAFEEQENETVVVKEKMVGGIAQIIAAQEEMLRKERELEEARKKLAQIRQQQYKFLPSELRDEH
Chain of UniProt Q9BW92 (Q9BW92 whole entry, looked up): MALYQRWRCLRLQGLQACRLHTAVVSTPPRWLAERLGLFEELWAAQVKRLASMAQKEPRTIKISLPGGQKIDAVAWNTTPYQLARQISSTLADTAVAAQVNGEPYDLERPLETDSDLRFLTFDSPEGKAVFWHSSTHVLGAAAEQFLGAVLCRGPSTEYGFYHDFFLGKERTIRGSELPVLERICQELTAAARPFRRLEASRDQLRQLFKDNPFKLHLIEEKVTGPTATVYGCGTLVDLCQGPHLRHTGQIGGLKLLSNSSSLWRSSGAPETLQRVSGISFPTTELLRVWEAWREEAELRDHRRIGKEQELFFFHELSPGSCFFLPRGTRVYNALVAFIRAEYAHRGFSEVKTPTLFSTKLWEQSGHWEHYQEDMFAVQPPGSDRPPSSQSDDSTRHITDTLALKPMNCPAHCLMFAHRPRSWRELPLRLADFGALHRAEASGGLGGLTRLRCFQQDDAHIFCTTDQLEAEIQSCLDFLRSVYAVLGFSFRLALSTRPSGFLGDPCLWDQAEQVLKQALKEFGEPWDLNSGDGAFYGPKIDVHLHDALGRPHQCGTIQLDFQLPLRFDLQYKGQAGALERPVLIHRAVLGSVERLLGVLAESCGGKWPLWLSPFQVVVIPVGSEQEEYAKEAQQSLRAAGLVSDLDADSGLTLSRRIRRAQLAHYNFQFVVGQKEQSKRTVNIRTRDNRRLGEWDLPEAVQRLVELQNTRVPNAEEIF
Chain of UniProt Q13884 (Q13884 whole entry, looked up): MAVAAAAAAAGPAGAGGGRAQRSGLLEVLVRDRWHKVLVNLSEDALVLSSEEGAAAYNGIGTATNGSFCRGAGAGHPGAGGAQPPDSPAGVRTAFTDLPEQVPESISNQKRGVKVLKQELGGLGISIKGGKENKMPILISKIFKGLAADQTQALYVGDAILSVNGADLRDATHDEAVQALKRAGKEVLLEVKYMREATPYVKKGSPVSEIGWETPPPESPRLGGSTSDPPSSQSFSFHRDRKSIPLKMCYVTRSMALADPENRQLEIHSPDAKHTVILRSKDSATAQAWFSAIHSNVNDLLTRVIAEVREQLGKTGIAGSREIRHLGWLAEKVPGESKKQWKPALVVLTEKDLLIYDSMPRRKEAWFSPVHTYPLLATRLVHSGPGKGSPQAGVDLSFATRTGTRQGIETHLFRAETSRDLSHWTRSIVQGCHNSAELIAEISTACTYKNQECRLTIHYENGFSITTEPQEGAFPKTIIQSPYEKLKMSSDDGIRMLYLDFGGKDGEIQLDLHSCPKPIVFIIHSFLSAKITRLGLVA
Chain of UniProt Q9Y5L0 (Q9Y5L0 whole entry, looked up): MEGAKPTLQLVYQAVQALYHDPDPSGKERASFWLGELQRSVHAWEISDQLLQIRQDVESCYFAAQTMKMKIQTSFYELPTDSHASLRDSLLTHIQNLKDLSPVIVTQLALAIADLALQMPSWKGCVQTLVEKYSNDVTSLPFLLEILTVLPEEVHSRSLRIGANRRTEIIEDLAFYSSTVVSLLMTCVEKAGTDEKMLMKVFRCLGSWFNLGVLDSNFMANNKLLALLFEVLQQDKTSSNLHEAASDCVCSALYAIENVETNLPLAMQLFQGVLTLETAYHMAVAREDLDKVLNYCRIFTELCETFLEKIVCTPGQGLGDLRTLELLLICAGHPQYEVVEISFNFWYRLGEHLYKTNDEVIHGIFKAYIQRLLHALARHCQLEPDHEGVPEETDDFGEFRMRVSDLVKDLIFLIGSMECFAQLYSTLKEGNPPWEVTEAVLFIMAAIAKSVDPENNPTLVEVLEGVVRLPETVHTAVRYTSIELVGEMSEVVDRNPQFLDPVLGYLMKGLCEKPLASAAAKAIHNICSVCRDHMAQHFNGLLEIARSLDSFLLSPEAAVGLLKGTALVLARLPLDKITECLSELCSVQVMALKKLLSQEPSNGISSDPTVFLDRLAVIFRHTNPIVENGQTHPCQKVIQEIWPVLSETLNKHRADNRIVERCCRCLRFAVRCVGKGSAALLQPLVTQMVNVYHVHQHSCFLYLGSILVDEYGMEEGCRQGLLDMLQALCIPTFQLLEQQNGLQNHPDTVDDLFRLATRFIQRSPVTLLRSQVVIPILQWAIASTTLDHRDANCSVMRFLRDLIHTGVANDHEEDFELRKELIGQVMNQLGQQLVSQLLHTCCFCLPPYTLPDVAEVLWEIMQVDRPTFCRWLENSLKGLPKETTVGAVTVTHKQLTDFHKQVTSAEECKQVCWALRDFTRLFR
Chain of UniProt Q8IY95 (Q8IY95 whole entry, looked up): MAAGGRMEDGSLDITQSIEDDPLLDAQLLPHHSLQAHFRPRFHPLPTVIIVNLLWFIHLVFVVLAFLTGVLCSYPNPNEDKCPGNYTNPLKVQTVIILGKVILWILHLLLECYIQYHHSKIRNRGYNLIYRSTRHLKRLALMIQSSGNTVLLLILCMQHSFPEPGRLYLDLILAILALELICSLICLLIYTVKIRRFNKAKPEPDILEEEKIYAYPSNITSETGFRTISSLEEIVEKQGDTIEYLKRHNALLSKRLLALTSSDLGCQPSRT

Target	probe-labelled cysteine peptide fold change (10 µM)	probe-labelled cysteine peptide fold change (50 µM)
STK11_Q15831_418_ACSASSK (UniProt Q15831)	-0.73	-1.42
STK11_Q15831_210_ISDLGVAEALHPFAADDTCR (UniProt Q15831)	-0.252	-0.136
TESC_Q96BS2_213_FLNMETMALCH (UniProt Q96BS2)	-0.431	-1.46
SQOR_Q9Y6N5_201_CAGAPQK (UniProt Q9Y6N5)	-0.191	-0.122
TPI1_P60174_164_VAHALAEGLGVIACIGEK (UniProt P60174)	0.0839	0.00853
SPCS2_Q15005_17+26_SGGSGGCSGAGGASNCGTGSGR (UniProt Q15005)	-0.494	-1.1
SUGP2_Q8IX01_417_NCFFEIIKPFDK (UniProt Q8IX01)	-0.328	-1.49
TAPBPL_Q9BX59_39_AVDVVLDCFLAK (UniProt Q9BX59)	0.062	-0.104
TARS2_Q9BW92_322_IGKEQELFFFHELSPGSCFFLPR (UniProt Q9BW92)	-0.0453	-0.425
SON_P18583-2_2133_DLMANATCFR (UniProt P18583)	5.1e-05	-0.396
STIP1_P31948_471_CMMAQYNR (UniProt P31948)	0.271	-0.0499
SUZ12_Q15022_494_IDVSINECYDGSYAGNPQDIHR (UniProt Q15022)	0.105	0.302
TMEM192_Q8IY95_266_RLLALTSSDLGCQPSR (UniProt Q8IY95)	-0.0328	0.17
SUN2_Q9UH99_601_VILQPDVHPGNCWAFQGPQGFAVVR (UniProt Q9UH99)	0.0264	0.295
SP100_P23497_266+270_EMPCPLPCDEESPEAELHNHGIQINSCSVR (UniProt P23497)	-0.396	-1.25
TNPO3_Q9Y5L0_580_ITECLSELCSVQVMALKK (UniProt Q9Y5L0)	-0.00843	-0.267
TEP1_Q99973_2105_TPVLIHSFPACHR (UniProt Q99973)	-0.0307	-0.291
TARS_P26639_467_RFQQDDAHIFCAMEQIEDEIK (UniProt P26639)	0.126	0.326
THOC1_Q96FV9_396_NEGCPSFVK (UniProt Q96FV9)	-0.137	-0.0773

Target	probe-labelled cysteine peptide fold change (10 µM)	probe-labelled cysteine peptide fold change (50 µM)
TNFAIP2_Q03169_429_ANVIANINNCLSFR (UniProt Q03169)	-0.0434	0.184
SNX6_Q9UNH7_347+348_DVLQAETSQQLCCQK (UniProt Q9UNH7)	-0.288	-0.619
TET3_O43151_1381_GKPWSPCK (UniProt O43151)	-0.379	-1.3
TBC1D13_Q9NVG8_145_ATDYPCLLILDPQNEFETLR (UniProt Q9NVG8)	-0.0238	0.373
TBL2_Q9Y4P3_240_GQVLSTINTNQMNNTHAAVSPCGR (UniProt Q9Y4P3)	-0.0462	0.0804
SNX1_Q13596_318_LQEVECEEQR (UniProt Q13596)	-0.177	-0.146
TOP1_P11387_504_AGNEKEEGETADTVGCCSLR (UniProt P11387)	-0.0614	-1.22
TLN1_Q9Y490_1363_ECDNALRELETVR (UniProt Q9Y490)	-0.431	-1
TOPBP1_Q92547_911_VVVCVSK (UniProt Q92547)	-0.0487	-0.114
SP9_P0CG40_308_ATCDCPNCQEAER<|>SP8_Q8IXZ3_332_ATCDCPNCQEAER (UniProt Q8IXZ3+P0CG40)	0.0559	0.393
TBCCD1_Q9NVR7_337_CNESFIYLLSPLR (UniProt Q9NVR7)	0.178	0.422
SYK_P43405_89+101_THASPADLCHYHSQESDGLVCLLK (UniProt P43405)	-0.0638	-0.0651
TMEM120A_Q9BXJ8_47_LQNNCTSSITR (UniProt Q9BXJ8)	-0.176	-0.0504
SORD_Q00796_301_YCNTWPVAISMLASK (UniProt Q00796)	0.251	0.115
THOC2_Q8NI27_436_DVFNMFCYLGPHLSHDPILFAK (UniProt Q8NI27)	0.0617	0.215
SRPRA_P08240_253_VWELGGCANK (UniProt P08240)	-0.192	-0.783
TMEM147_Q9BVK8_116_CIPLWVGAR (UniProt Q9BVK8)	-0.0315	-0.102
SNTB1_Q13884_515_DGEIQLDLHSCPK (UniProt Q13884)	-0.136	1
SPAG5_Q96R06_907_TEQETLLLSTACPPTQEHPLPNDR (UniProt Q96R06)	-0.115	0.0555
